GAA spleen mod = qHTS Assay for Inhibitors and Activators of Human alpha-Glucosidase From Spleen Homogenate; human spleen homogenate, 4-MU-alpha-glucoside fluorescence; Lysosomal alpha-glucosidase (Homo sapiens), P10253; AID 2112, 2009; Potency, µM (series often up to 79.9 µM), inactives show at the highest dose activity change, negative = inhibition, usual class: inhibitors; hit rate 0.006% among 240,000;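 note: potency is the fitted concentration of half-maximal effect; 0% = enzyme with vehicle and -100% = no enzyme basal signal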
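Human spleen homogenate (1 ug) incubated with compounds and 1 mM 4-methylumbelliferyl-alpha-D-glucopyranoside in pH 5.0 citrate/phosphate buffer, 37 C, 40 min. Stopped at pH 10; 4-MU fluorescence (Ex 365/Em 440 nm); AC50 by Hill fit.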
GAA inh = qHTS Assay for Inhibitors of Human alpha-Glucosidase as a Potential Chaperone Treatment of Pompe Disease; Lysosomal alpha-glucosidase (Homo sapiens), P10253; purified human GAA, 4-MU-alpha-glucoside fluorescence; Potency, µM (series often up to 76.9 µM), for the others: top-dose activity change, negative = inhibition, usual class: inhibitors; hit rate 0.005% among 200,000; AID 1466, 2008;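 note: potency is the fitted concentration of half-maximal effect; plate controls were uninhibited enzyme wells for no effect and no-enzyme background for full effect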
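Fluorescence at Ex 365/Em 440 nm from 4-methylumbelliferone reported enzyme activity after 20 min at room temperature. Reactions used 4 nM enzyme and 400 uM substrate at pH 5.0; curves fitted with the Hill equation.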
GLA spleen mod = qHTS Assay for Inhibitors and Activators of Human alpha-Galactosidase From Spleen Homogenate; Alpha-galactosidase A (Homo sapiens), P06280; human spleen homogenate, 4MU-alpha-Gal fluorescence, 40 min; Potency, µM (titrated, usually from 80 µM), for the others: at the top dose activity change, negative = inhibition, actives largely listed as inhibitors; hit rate 0.008% among 240,000; AID 2107, 2009;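 note: potency is the fitted concentration of half-maximal effect; 0% = enzyme with vehicle and -100% = no enzyme basal signal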
Target sequence (P06280 32-429 limits assumed): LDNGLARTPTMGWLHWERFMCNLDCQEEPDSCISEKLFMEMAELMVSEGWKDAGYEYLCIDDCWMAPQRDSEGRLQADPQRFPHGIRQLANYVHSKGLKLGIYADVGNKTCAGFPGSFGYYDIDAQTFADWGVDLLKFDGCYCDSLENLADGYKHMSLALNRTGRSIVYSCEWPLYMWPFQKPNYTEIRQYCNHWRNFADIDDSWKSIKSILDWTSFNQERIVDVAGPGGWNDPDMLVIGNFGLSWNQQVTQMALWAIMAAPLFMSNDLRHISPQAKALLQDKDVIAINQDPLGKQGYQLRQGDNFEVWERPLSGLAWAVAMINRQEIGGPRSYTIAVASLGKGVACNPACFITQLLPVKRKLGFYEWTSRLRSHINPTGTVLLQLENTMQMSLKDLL
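qHTS titration in buffer at pH 5.0. Alpha-galactosidase activity in spleen homogenate was measured via 4-methylumbelliferone release from 1 mM fluorogenic substrate after 40 min at 37C and a pH 10 stop. AC50 came from Hill fits of control-normalized data.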
GAA glycogen = qHTS Assay for Inhibitors and Activators of Human alpha-Glucosidase Cleavage of Glycogen; Lysosomal alpha-glucosidase (Homo sapiens), P10253; recombinant GAA, glycogen substrate, Amplex Red glucose oxidase fluorescence; Potency, µM (top dose mostly 76.4 µM), for the others: top-dose activity change, negative = inhibition, hits mostly inhibitors; hit rate 0.38% among 300,000;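 note: potency is the fitted concentration of half-maximal effect; 0% = full enzyme reaction and -100% = no-enzyme basal signal; the screen sought inhibitors and activators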
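Natural-substrate format: glycogen cleavage by 4 nM human enzyme, glucose read by Amplex Red coupling (Ex 573, Em 610 nm). Normalized to enzyme and no-enzyme controls.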
GLA inh pH 4.5 = qHTS Assay for Inhibitors of Human alpha-Galactosidase at pH 4.5; Alpha-galactosidase A (Homo sapiens), P06280; activity change, negative = inhibition, % at 105 µM; purified enzyme, 4-MU-alpha-Gal fluorescence, pH 4.5; 230,000 tested, under 10 active;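 note: 0% = full activity with enzyme and -100% = basal without enzyme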
* marks the source's active call; other numbers are inactive results; ? = inconclusive; · = not tested or not shown; ! = a repeat was not active; [ ] = dose if it differs, or a comment. The entries come from a sample that favours hits as a whole. Calls come from the whole dose curve; as a rule, active = well fitted curve in the direction sought with a large enough effect; inconclusive = small, poorly fitted or top-dose-only effect, or another doubt; inactive = no such curve, though single readings can be large; an effect the other way counts as inactive or inconclusive.

SMILES	GAA spleen mod	GAA inh	GLA spleen mod	GAA glycogen	GLA inh pH 4.5
CCCc1cc(=O)oc2cc(OCC(=O)NC(Cc3c[nH]c4ccc(O)cc34)C(=O)O)c(Cl)cc12 (centres undefined)	·	·	·	7.9µM*	·
Cc1ccc([N+](=O)[O-])cc1-c1[nH]c(-c2ccc(O)c(O)c2)nc1-c1ccccc1	1%	-14%	4%	14µM*	7
O=C1CC(Nc2ccc(N3CCOCC3)cc2)C(=O)N1C1CCCCC1 (centres undefined)	-1%	0%	9%	13µM*	1
CC[C@]1(c2ccccc2)NC(=O)NC1=O	1%	·	-11%	·	·
CS[C@@H]1SC[C@H]2C(=O)N(C)C(C(C)C)C(=O)OC[C@@H](NC(=O)c3cnc4ccccc4n3)C(=O)N[C@@H](C)C(=O)N(C)[C@H]1C(=O)N(C)C(C(C)C)C(=O)OC[C@@H](NC(=O)c1cnc3ccccc3n1)C(=O)N[C@@H](C)C(=O)N2C (some centres undefined)	10%	·	1%	·	·
NC(=Nc1ccccc1)NC(=O)c1nc(Cl)c(N)nc1N	-2%	·	0%	·	-2
CCc1ccc(O)c(N=Cc2cccc(C)c2O)c1	-8%	3%	4%	16µM*	-6
C=CCc1cc(C(=O)N2CCCCC2)ccc1O	-1%	-5%	-2%	7%	0
Nc1ccccc1S(=O)(=O)Nc1cccc2cccnc12	-3%	·	-1%	·	·
CC(=O)c1ccc(N2CCN(C(=O)CCC(=O)c3cccs3)CC2)cc1	0%	1%	10%	6%	1
O=C(Nc1ccc(N2CCOCC2)cc1)NC1CCCCC1	-3%	1%	-10%	?	0
Cc1ccc(Nc2c(-c3ccc(N4CCOCC4)cc3)nc3c(C)cccn23)cc1	·	·	·	16µM*	·
Cc1ccc(Nc2c(-c3ccccc3)nc3cnccn23)cc1	-2%	-16%	-4%	?	-6
Cc1ccc(Nc2c(-c3ccc(C)o3)nc3cnccn23)cc1	5%	-2%	3%	-17%	-2
CCOc1ccccc1-c1nnc2n1N=C(c1ccc(OC)cc1)CS2	-4%	·	4%	·	·
Cc1c(Cc2ccccc2)c(=O)oc2c(O)c(O)ccc12	3%	-9%	1%	5µM*	5
Cc1c(N=Cc2nc3ccccc3n2C)c(=O)n(-c2ccccc2)n1C	-1%	2%	5%	11µM*	-1
O=C1CC(Nc2ccc(N3CCOCC3)cc2)C(=O)N1c1ccccc1F (centres undefined)	0%	0%	1%	25µM*	-9
COc1cc(C2C(C#N)=C(N)Oc3n[nH]c(-c4cccs4)c32)cc(OC)c1O (centres undefined)	8%	·	8%	18µM*	-1
CCCC(=O)NC(=S)Nc1ccccc1C(=O)OC	-9%	1%	-6%	-4%	4
O=C(/C=C/c1ccc(/C=C/C(=O)Nc2ccc(C3=NCCN3)cc2)cc1)Nc1ccc(C2=NCCN2)cc1	-9%	·	9%	·	·
COc1ccc(Nc2cc(C)c3c(O)cccc3n2)cc1	4%	·	8%	22µM*	0
COc1ccc(NC(=S)NNC(=O)c2cccnc2)cc1OC	-6%	-7%	7%	4µM*	2
COc1ccc(-c2cnnc(N/N=C/c3ccc(O)cc3)n2)cc1	-23%	-15%	-2%	-11%	-21
O=C(O)CC1=C(O)C(=O)N(c2ccccc2)C1c1ccccc1 (centres undefined)	-14%	-12%	0%	?	-8
SMILES	GAA spleen mod	GAA inh	GLA spleen mod	GAA glycogen	GLA inh pH 4.5
COc1cc(-c2nc3cnccn3c2Nc2c(C)cccc2C)ccc1O	0%	-1%	-3%	14µM*	-2
CCc1c(C)c(C#N)c2nc3ccccc3n2c1Nc1c(C)n(C)n(-c2ccccc2)c1=O	3%	4%	0%	25µM*	-6
CC[C@H](C)[C@H](NC(=O)[C@H](CC(C)C)NC(=O)[C@@H](N)CO)C(=O)NCC(=O)N[C@@H](CCCCN)C(=O)N[C@H](C(=O)O)C(C)C	1%	·	9%	·	·
Cc1cc2c(c(=O)n1Cc1ccccc1)C1O[C@](c3ccsc3)(Cc3cc(C#N)ccc31)O2	·	·	·	2%[15.3 µM]	·
Cc1ccc(-c2nc3cnccn3c2Nc2ccc3c(c2)OCO3)o1	-6%	?	-8%	7.9µM*	?
COC(=O)c1cc(NCc2c(F)cccc2Cl)ccc1N1CCOCC1	3%	0%	2%	12µM*	2
COc1ccc(CNC(=O)Nc2cccs2)cc1OC	2%	-8%	5%	10µM*	2
CC(O)(c1ccc(Cl)cc1)c1ccc(Cl)cc1	3%	·	17%	·	·
COc1ccc(Br)cc1CNC(=O)Nc1cccs1	-18%	-8%	2%	?	1
Cc1ccc(CNC(=O)Nc2cccs2)cc1	-7%	-6%	6%	28µM*	-3
Cc1cc(NC(=O)CN2CCN(c3ccc(O)cc3)CC2)no1	-10%	0%	1%	8.9µM*	5
CC[C@@]1([C@@H]2O[C@@H]([C@H]3O[C@@](O)(CO)[C@H](C)C[C@@H]3C)C[C@@H]2C)CC[C@@H]([C@]2(C)CCC3(C[C@H](O)[C@@H](C)[C@@H]([C@@H](C)[C@@H](OC)[C@H](C)C(=O)O)O3)O2)O1 (some centres undefined)	-9%	·	3%	·	·
CCOc1cccc(/C=N/NC(=S)Nc2ccccc2[N+](=O)[O-])c1O	0%	3%	-6%	2%	-8

High-throughput results (PubChem)
